# Assay results published in PubChem BioAssay (NCI).
# This is part of a sample that, as a whole, favours compounds with a hit. Of some 79,000 tested, about 15% had one in any assay. Activity calls are given as the source filed them. No stated cut-off is given here; in the data, active means growth inhibition above about 70%; inactive means the rest.
# Test: NCI Yeast Anticancer Drug Screen. Data for the mec2-1 strain (AID 157)
# Details: S. cerevisiae mec2-1 strain, at 50.0 µM, active compounds read high
# Outline: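 Mutant yeast (mec2-1) grown with compound; growth inhibition relative to vehicle control reported.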
row,SMILES,growth inhibition
1,C=CC(=NC(C)C)N(C)c1ccccc1,13.9% (inactive)
2,Cc1ccsc1/C=N/Nc1cnccn1,2.6% (inactive)
3,COC(=O)CCc1cccnc1/C=N/O,-31.8% (inactive)

# Test: NCI Yeast Anticancer Drug Screen. Data for the sgs1 mgt1 strain (AID 161);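 further: 0% = growth of cultures given vehicle only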
# Details: S. cerevisiae sgs1 mgt1 strain, at 50.0 µM, active compounds read high
# Outline: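 Growth of a repair-deficient yeast mutant was monitored after compound treatment and expressed as inhibition relative to vehicle-treated cultures.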
row,SMILES,growth inhibition
1,CCN(CC)CC(O)c1cccc2cc(Cl)ccc12 (stereo not drawn),28% (inactive)
2,C[C@@H]1CCC[C@H]1C(N)C(=O)O (stereo partly drawn),-3.85% (inactive)
3,CC1C(=O)CCC2CCCCC21 (stereo not drawn),8.05% (inactive)
4,O=C(c1ccccc1)[n+]1ccc2ccccc2c1,-4.35% (inactive)
5,CC(=O)CC(=O)C(C)C.[Cu+2],-17.1% (inactive)
6,CC(COc1ccccc1)N(CCCl)Cc1ccccc1 (stereo not drawn),-1.4% (inactive)
7,CCC1(CC)OC(=O)C(=O)N1N(C)C,-13.9% (inactive)
8,O=C(O)/C=C/C(=O)Nc1ccc2c(c1)C(O)c1ccccc1-2 (stereo not drawn),-1.9% (inactive)
9,O=C(/C=C/c1cccs1)c1ccc(Cl)s1,-2.55% (inactive)
10,Nc1cc(N)nc(S(=O)(=O)O)n1,-4.7% (inactive)
11,Cc1ccc(-c2nnc(NC(=O)Nc3ccc(Cl)cc3)o2)cc1,4.3% (inactive)
12,O=C(O)c1ccc(-c2nn[nH]n2)cc1,-4% (inactive)
13,Cc1ccc2nc(C(O)C(O)C(O)CO)[nH]c2c1 (stereo not drawn),10.7% (inactive)
14,CC(C)=CCC/C(C)=C/CO,-3.55% (inactive)
15,CCO/C=C1/N=C(c2ccccc2Cl)OC1=O,-1.05% (inactive)
16,CN(C)CCN=C1Nc2ccccc2C(=O)N2CSCC12 (stereo not drawn),-8.7% (inactive)
17,CC1(C)NC(c2ccccc2)c2ccsc2-n2cccc21 (stereo not drawn),-15.7% (inactive)
18,CN1CCC/C1=N\c1ncn[nH]1,-4.45% (inactive)
19,O=C1C(=O)C([n+]2cccc3ccccc32)=C([O-])C2=C1C1c3ccccc3C2c2ccccc21,98.9% (active)
20,O=c1[nH]c(=O)n(C2CC(O)C(CO)O2)cc1/C=C/Br (stereo not drawn),-8.95% (inactive)

row,SMILES,growth inhibition
1,NCC(O)C(F)(F)F (stereo not drawn),-27.3% (inactive)
2,CCC(O)(c1ccc(O)cc1)C(O)(CC)c1ccc(O)cc1 (stereo not drawn),-0.2% (inactive)
3,COc1ccc(S(=O)(=O)N(CC(=O)O)c2ccccc2)cc1,-4.35% (inactive)
4,O=C(O)C(Cc1ccccc1)C(=O)O.[NH2-].[NH2-].[Pt+2],10.9% (inactive)
5,CC1C2(C)OCC(C#N)(C(=N)O2)C1(C#N)C#N (stereo not drawn),-44.5% (inactive)
6,CCOP(=O)(OCC)C([O][Sb]([O]CC(C)Cl)[O]CC(C)Cl)c1ccc(OC)cc1 (stereo not drawn),-10.9% (inactive)
7,COC(=O)c1c(C)cc(OC)c(C/C=C(\C)CCCc2coc(C=C(C)C)c2)c1OC,19% (inactive)
8,BrC1(Br)C2COCOCC21 (stereo not drawn),-1.05% (inactive)
9,CC1=C(C(=O)Nc2ccccc2C)C(c2ccco2)C(C(=O)Nc2ccccc2C)=C(C)N1C,-38.1% (inactive)
10,C(=NC12CC3CC(CC(C3)C1)C2)C1CCCCC1,0.05% (inactive)
11,N#CC12CCC(O)C(CC1)C2=O (stereo not drawn),10.1% (inactive)
12,CC12CCC(C/C1=N\N=C(N)N)C2(C)C (stereo not drawn),-2.2% (inactive)
13,CSc1ccc(/C=C/c2ccnc3ccccc23)cc1,20.7% (inactive)
14,O=c1cc(-c2ccccc2)oc2c(-c3cc(Cl)cc4c(=O)cc(-c5ccccc5)oc34)cc(Cl)cc12,13.7% (inactive)
15,O=C(O)C(O)(C1CCCCC1)C1CCC2CCC3CCCC1C32 (stereo not drawn),20.1% (inactive)
16,C=C(Br)CN(C(C)=O)C1CCCCC1,8.05% (inactive)
17,CCOc1nc(N)nc(C)c1N=Nc1ccc(C)cc1,-4.5% (inactive)
18,C=CC(=NC(C)C)N(C)c1ccccc1,1.7% (inactive)
19,Cc1ccsc1/C=N/Nc1cnccn1,17.3% (inactive)
20,COC(=O)CCc1cccnc1/C=N/O,-11.8% (inactive)

# Test: NCI Yeast Anticancer Drug Screen. Data for the cln2 rad14 strain (AID 165);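 further: 0% = growth equal to vehicle treated cultures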
# Details: S. cerevisiae cln2 rad14 strain, at 50.0 µM, active compounds read high
# Outline: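 Readout is yeast growth inhibition versus vehicle-treated controls, using a strain with cln2 and rad14 alterations exposed to compound.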
row,SMILES,growth inhibition
1,CCN(CC)CC(O)c1cccc2cc(Cl)ccc12 (stereo not drawn),-15.2% (inactive)
2,C[C@@H]1CCC[C@H]1C(N)C(=O)O (stereo partly drawn),-25.1% (inactive)
3,CC1C(=O)CCC2CCCCC21 (stereo not drawn),7.95% (inactive)
4,O=C(c1ccccc1)[n+]1ccc2ccccc2c1,0.45% (inactive)
5,CC(=O)CC(=O)C(C)C.[Cu+2],-17.9% (inactive)
6,CC(COc1ccccc1)N(CCCl)Cc1ccccc1 (stereo not drawn),-43.3% (inactive)
7,CCC1(CC)OC(=O)C(=O)N1N(C)C,-15.2% (inactive)
8,O=C(O)/C=C/C(=O)Nc1ccc2c(c1)C(O)c1ccccc1-2 (stereo not drawn),-45.7% (inactive)
9,O=C(/C=C/c1cccs1)c1ccc(Cl)s1,-7.45% (inactive)
10,Nc1cc(N)nc(S(=O)(=O)O)n1,-25.9% (inactive)
11,Cc1ccc(-c2nnc(NC(=O)Nc3ccc(Cl)cc3)o2)cc1,-60.6% (inactive)
12,O=C(O)c1ccc(-c2nn[nH]n2)cc1,-11.8% (inactive)
13,Cc1ccc2nc(C(O)C(O)C(O)CO)[nH]c2c1 (stereo not drawn),-11.6% (inactive)
14,CC(C)=CCC/C(C)=C/CO,35.1% (inactive)
15,CCO/C=C1/N=C(c2ccccc2Cl)OC1=O,-30.1% (inactive)
16,CN(C)CCN=C1Nc2ccccc2C(=O)N2CSCC12 (stereo not drawn),-1.25% (inactive)
17,CC1(C)NC(c2ccccc2)c2ccsc2-n2cccc21 (stereo not drawn),18.9% (inactive)
18,CN1CCC/C1=N\c1ncn[nH]1,-65.3% (inactive)
19,O=C1C(=O)C([n+]2cccc3ccccc32)=C([O-])C2=C1C1c3ccccc3C2c2ccccc21,98.8% (active)
20,O=c1[nH]c(=O)n(C2CC(O)C(CO)O2)cc1/C=C/Br (stereo not drawn),-5.4% (inactive)

row,SMILES,growth inhibition
1,NCC(O)C(F)(F)F (stereo not drawn),-15.1% (inactive)
2,CCC(O)(c1ccc(O)cc1)C(O)(CC)c1ccc(O)cc1 (stereo not drawn),5.55% (inactive)
3,COc1ccc(S(=O)(=O)N(CC(=O)O)c2ccccc2)cc1,-6.15% (inactive)
4,O=C(O)C(Cc1ccccc1)C(=O)O.[NH2-].[NH2-].[Pt+2],13.1% (inactive)
5,CC1C2(C)OCC(C#N)(C(=N)O2)C1(C#N)C#N (stereo not drawn),-18.3% (inactive)
6,CCOP(=O)(OCC)C([O][Sb]([O]CC(C)Cl)[O]CC(C)Cl)c1ccc(OC)cc1 (stereo not drawn),-2.45% (inactive)
7,COC(=O)c1c(C)cc(OC)c(C/C=C(\C)CCCc2coc(C=C(C)C)c2)c1OC,11.9% (inactive)
8,BrC1(Br)C2COCOCC21 (stereo not drawn),0.55% (inactive)
9,CC1=C(C(=O)Nc2ccccc2C)C(c2ccco2)C(C(=O)Nc2ccccc2C)=C(C)N1C,-15.5% (inactive)
10,C(=NC12CC3CC(CC(C3)C1)C2)C1CCCCC1,3% (inactive)
11,N#CC12CCC(O)C(CC1)C2=O (stereo not drawn),15.2% (inactive)
12,CC12CCC(C/C1=N\N=C(N)N)C2(C)C (stereo not drawn),-36.9% (inactive)
13,CSc1ccc(/C=C/c2ccnc3ccccc23)cc1,-12.3% (inactive)
14,O=c1cc(-c2ccccc2)oc2c(-c3cc(Cl)cc4c(=O)cc(-c5ccccc5)oc34)cc(Cl)cc12,-3.1% (inactive)
15,O=C(O)C(O)(C1CCCCC1)C1CCC2CCC3CCCC1C32 (stereo not drawn),12.7% (inactive)
16,C=C(Br)CN(C(C)=O)C1CCCCC1,18.6% (inactive)
17,CCOc1nc(N)nc(C)c1N=Nc1ccc(C)cc1,-34.4% (inactive)
18,C=CC(=NC(C)C)N(C)c1ccccc1,-7.9% (inactive)
19,Cc1ccsc1/C=N/Nc1cnccn1,6.15% (inactive)
20,COC(=O)CCc1cccnc1/C=N/O,4.7% (inactive)
